NPR1 activator: GC-A (human) enzyme activation; HEK293 GC-A cells, cGMP TR-FRET, EC30 ANP; 0% at EC30 ANP, 100% saturating ANP; P16066; 370,000 tested, 0.14% active; activation, % at 10 µM; in the data active = activation above about 40%
NadD inh: blocks S. aureus nicotinate mononucleotide adenylyltransferase | purified NadD enzyme, colorimetric absorbance read-out | inhibition, % at 20 µM | 360,000 tested, 0.78% active; in the data active = inhibition above about 26%
Neddyl block: inhibitors of human cullin neddylation; TR-FRET cullin neddylation, biochemical; P61081+Q13564; inhibition, % at 25 µM; AID 651699; 360,000 tested, 0.58% active; in the data active = inhibition above about 36%
NPR2 activator: GC-B (human) receptor activation. activation, % at 10 µM. P20594. 370,000 tested, 0.11% active. HEK293-GC-B cells, CNP EC30, cGMP TR-FRET; 0% at EC30 CNP, 100% saturating CNP. AID 1920062;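 active = activation at 10 µM reaching about 35% in either raw or pattern-adjusted values, limit read from the data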
NadD inh conf: NadD (S. aureus) inhibition, single concentration confirmation. shares compounds with NadD inh. inhibition, % at 20 µM. 2,000 tested, 13% active. purified S. aureus NadD, colorimetric enzyme assay; in the data active = inhibition mostly above about 42%, no sharp cut-off; inactive = mostly below about 42%
Of the large screens only hits and unclear results are named; the others gave an inactive call (follow-up assays come after a bar, where shown). Hits are enriched below; roughly 1.5% of the tested compounds scored in any of these assays.

O=C(c1ccccc1)N1CC[C@H]2[C@H](CCCN2Cc2ccccc2)C1	none (no result: NadD inh, Neddyl block)
COc1ccc(S[C@]2(C(=O)N3CCOCC3)CC(=O)N(c3ccc(Cl)cc3)[C@@H]2c2ccc(OC)cc2)cc1	none (no result: NadD inh, Neddyl block)
Cc1ccc(-c2cc(C(F)(F)F)n3nc(C(=O)NCCCn4ccnc4)cc3n2)cc1C	Neddyl block 44
O=C(CNc1cccc2ccccc12)N/N=C/c1ccc(OC(=O)/C=C/c2ccco2)cc1	NadD inh 40 | NadD inh conf inactive
CCOC(=O)N1CCN(C(=O)C[C@H]2C[C@@]3(C(=O)OC)C(=C[C@H](C(C)C)O[C@@H]3C3CC3)N(Cc3ccc(Cl)cc3Cl)C2=O)CC1	none (no result: NadD inh, Neddyl block)
Cc1ccc(-c2nc(C3CCCN(S(=O)(=O)c4ccccc4)C3)no2)cc1 (configuration not stated)	none (no result: NadD inh, Neddyl block)
CCc1ccc2[nH]c(=O)c(CN(CCN(C)C)C(=S)NCc3ccco3)cc2c1	NadD inh 37 | NadD inh conf inactive
Cc1ccccc1-n1nc2c(c1NC(=O)c1cc3ccccc3oc1=O)CS(=O)(=O)C2	NPR2 activator 38 (no result: NadD inh, Neddyl block)
C#CCN1CC(N(C)CCOC(=O)CCCc2ccccc2)CS1(=O)=O (configuration not stated)	none (no result: NadD inh, Neddyl block)
COc1cccc(-c2cc(C(=O)Nc3nc4ccccc4s3)c3ccccc3n2)c1	NadD inh 36 | NadD inh conf inactive
CC1=C[C@@H]2[C@H]3C(=O)N(Cc4ccccc4)C(=O)[C@H]3[C@@H]1[C@@H]1O[C@@]3(C(=O)N(C)c4ccccc43)C3=C(CCCC3=O)N21	none (no result: NadD inh, Neddyl block)
O=C(NC(=S)Nn1cnc2c(cnn2-c2ccccc2)c1=O)c1ccc(Oc2ccccc2)cc1	NadD inh 42.0 | NadD inh conf inactive
COc1ccc(-c2c/c(=N\c3nc(-c4ccccc4)c(C)s3)c3ccccc3o2)cc1O	NadD inh 39 | NadD inh conf inactive
Fc1cc(NC(=S)NCc2ccc(CNC(=S)Nc3ccc(Cl)c(F)c3)cc2)ccc1Cl	NadD inh 35.6 | NadD inh conf inactive
COCCN1CCCc2nc(-c3ccc(Br)cc3)ccc21	none (no result: NadD inh, Neddyl block)
c1ccc(C2=NC(c3ccccc3)N=C(c3ccccc3)N2)cc1	none
O=C(COc1cccc(Cl)c1)Nc1nc(-c2ccc(S(=O)(=O)N3CCOCC3)cc2)cs1	NadD inh 32 | NadD inh conf inactive
N=c1c(S(=O)(=O)c2ccc(Br)cc2)cc2c(=O)n3ccccc3nc2n1Cc1ccco1	NadD inh 49 (not shown: Neddyl block) | NadD inh conf inactive
COC(=O)C1=C(C)N(C)C(=NCc2ccc3c(c2)OCO3)NC1c1ccc(Cl)cc1 (configuration not stated)	none (no result: NadD inh, Neddyl block)
O=C(c1ccc(F)cc1F)N(Cc1ccccn1)CC1CCCO1 (configuration not stated)	none (no result: NadD inh, Neddyl block)
Clc1ccc2nc(-c3ccco3)c(Cc3ccsc3)n2c1	NadD inh 34 | NadD inh conf inactive
COc1ccc2c(c1)[C@]1(C(=O)N2C)C2=C(CCCC2=O)Oc2cc(C)oc(=O)c21	none (no result: NadD inh, Neddyl block)
O=C(Cc1csc(Nc2nc(=S)[nH]c3ccccc23)n1)N1CCN(c2cccc(Cl)c2)CC1	NadD inh 54.7 | NadD inh conf inactive
Cc1ccc(-n2c(O)c(/C=N/Nc3ccc(S(=O)(=O)N4CCOCC4)cc3[N+](=O)[O-])c3ccccc3c2=O)c(C)c1	NadD inh 43 | NadD inh conf inactive
Oc1cc(CNCc2ccccc2)c(O)cc1CNCc1ccccc1	NadD inh 57
COc1ccccc1Nc1nc(-c2sc(NC(=O)C(C)(C)C)nc2C)cs1	none
CC(=O)Nc1cccc(Oc2ncnc3scc(-c4ccccc4)c23)c1	NPR2 activator 46
C[C@H]1[C@@H](C(=O)N2CCCC2)Cc2nc3ccccc3nc2C[C@@H]1c1ccccc1	none (no result: NadD inh, Neddyl block)
O=C(NCc1ccccc1Cl)C1CCCN(c2nc3ccccc3o2)C1 (configuration not stated)	none (no result: NadD inh, Neddyl block)
COc1ccc(OCC(=O)Nc2ccc(N3CCCCC3)cc2)cc1	none
Nc1nonc1-n1nnc(C(=O)N/N=C/c2c(Cl)cccc2Cl)c1CSC1=NCCS1	NadD inh 34 | NadD inh conf inactive
Cc1sc2nc(SCC(=O)c3ccc(O)c(O)c3)n(C)c(=O)c2c1C	none (no result: NadD inh, Neddyl block)
Cc1ccc(/C=C2/SC(=S)N(CC(=O)Nc3ncc(Cc4ccc(C)cc4)s3)C2=O)cc1	none
CC1(C)Cc2c(C#N)c(N3CCN(C(=O)c4ccco4)CC3)nc(-c3ccco3)c2CS1	none
CCc1noc(C)c1C(=O)N1CCN(CC(=O)OC)CC1	none (no result: NadD inh, Neddyl block)
Cc1ccc(Cl)cc1Nc1nc(-c2sc(NC(=O)C(C)(C)C)nc2C)cs1	NadD inh 34 | NadD inh conf inactive
CC(C1=CCCCC1)c1cnn(C)c1 (configuration not stated)	none (no result: NadD inh, Neddyl block)
COc1ccc(CN2CCN(c3nc4ccccc4s3)CC2)cc1	none
Cc1cccc(NC(=O)c2cc(NC(=O)c3ccccc3)ccc2N2CCCCC2)c1	NadD inh 32 | NadD inh conf inactive
Cc1ccc(Nc2nnc(SC/C(O)=C(\C#N)c3nc4ccccc4[nH]3)s2)c(C)c1	NadD inh 55.7 | NadD inh conf 60.5
CCCCOc1cccc(C2/C(=C(\O)c3ccc4c(c3)OCCO4)C(=O)C(=O)N2CCN2CCOCC2)c1 (configuration not stated)	NadD inh 46.6 | NadD inh conf inactive
O=[N+]([O-])c1cccc(/C=N/Nc2nnc(-c3ccccc3)c(-c3ccccc3)n2)c1	none
O=C(COC(=O)c1c2c(nc3ccccc13)/C(=C/c1ccco1)CC2)NC1CCCC1	NadD inh 52 | NadD inh conf 64
O=C(Nc1cccc2nsnc12)c1ccc(-c2cccc(Cl)c2)o1	NadD inh 45.3 (not shown: Neddyl block) | NadD inh conf inactive
CC1Cc2ccccc2N1CC(=O)NC(=O)NCc1ccco1 (configuration not stated)	NadD inh 32.4 | NadD inh conf inactive
Cc1c(C)n(Cc2ccc(-c3ccccc3C(=O)O)cc2)c2ccc(C(=O)N[C@@H](C)c3ccc(Br)cc3)cc12	none (no result: NadD inh, Neddyl block)
CCOc1ccc(CCN2C(=O)C(=O)N([C@@H](CC(C)C)CN3CCC[C@@H]3CN3C(=O)C(=O)NC[C@@H]3Cc3ccccc3)C[C@@H]2CC(C)C)cc1	none
Brc1ccc(-c2csc(N3CCNCC3)n2)cc1	none (no result: NadD inh, Neddyl block)
COc1ccc(COc2cc(-c3cccc(OC)c3)nc3ccc(NC(=O)c4ccc(Cl)cc4)cc23)cc1	NadD inh 59.1 | NadD inh conf inactive
Cc1ccc(Cn2c(=N)c(C(=O)NCc3ccco3)cc3c(=O)n4ccccc4nc32)cc1	NPR1 activator 53, NadD inh 43, Neddyl block 63 | NadD inh conf inactive
COC(=O)c1ccc(C2/C(=C(\O)c3ccc4c(c3)OCCO4)C(=O)C(=O)N2CCCN2CCOCC2)cc1 (configuration not stated)	none
N#Cc1c2c(c(-n3cnc4ccccc43)n3c1nc1ccccc13)CCC2	none

Bioassay records (PubChem)
